Inconclusive results are not listed. Unmarked numbers belong to inactive results. The source made the active and inactive calls. Calls follow the shape of the dose curve; as a rule, active = well fitted inhibition curve with a large enough effect; inconclusive = small, poorly fitted or top-dose-only effect; inactive = flat fitted curve, though single readings scatter.

This is an account of results in PubChem BioAssay (NCATS).
Potency is read from the fitted curve at half-maximal effect.

One test deals with ICS. Description: qHTS profiling for inhibitors of Plasmodium falciparum proliferation (AID 504749). Also: nearly all actives have a fitted effect of over 60% in size.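 As to activity, negative = inhibition: 0% = DMSO vehicle and full inhibition = artemisinin control.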 To be noted: P. falciparum in erythrocytes, SYBR Green DNA, 72 h; series mostly up to 28.7 µM; activity, negative = inhibition: at the top concentration. The gist of the method: (§1)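 Fluorescence of SYBR Green-bound parasite DNA, read at 485/535 nm, served as the growth measure. Infected erythrocytes were cultured with compound 72 h; artemisinin (0.29 uM) and DMSO wells defined the normalization range.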
As to `C=C(C)[C@H]1Cc2c(ccc3c2O[C@@H]2COc4cc(OC)c(OC)cc4[C@@H]2C3=O)O1`, the Potency is 11.2 µM (active).

In the case of `O=c1[nH]c2ccccc2n1C1CCN(CCCC(c2ccc(F)cc2)c2ccc(F)cc2)CC1`, the Potency is 14.1 µM (active).

For `CC1OC(C)OC(C)O1` (configuration not stated), the Potency result was “inactive”.

Turning to `O=c1[nH]c2ccccc2n1CCCN1CCC(n2c(=O)[nH]c3cc(Cl)ccc32)CC1`, the Potency is 2.24 µM (active).

The next test concerns JCK. The description is as above. The note with it: P. falciparum in erythrocytes, SYBR Green DNA, 72 h; series mostly up to 28.7 µM; activity, negative = inhibition: at the top concentration. The procedure, abridged:
as §1
Take `C=C(C)[C@H]1Cc2c(ccc3c2O[C@@H]2COc4cc(OC)c(OC)cc4[C@@H]2C3=O)O1`: the “activity, negative = inhibition” value was 10.9%.

As for `O=c1[nH]c2ccccc2n1C1CCN(CCCC(c2ccc(F)cc2)c2ccc(F)cc2)CC1`, the “activity, negative = inhibition” value was 6.84%.

As for `CC1OC(C)OC(C)O1` (configuration not stated), the Potency result is “inactive”.

In a further test the test system is N140. The test is described as above. To be noted: P. falciparum in erythrocytes, SYBR Green DNA, 72 h; series mostly up to 28.7 µM; activity, negative = inhibition: at the top concentration. The gist of the method:
as §1
For the compound `C=C(C)[C@H]1Cc2c(ccc3c2O[C@@H]2COc4cc(OC)c(OC)cc4[C@@H]2C3=O)O1`, the “activity, negative = inhibition” value is -6.07%.

With `CC1OC(C)OC(C)O1` (configuration not stated), the Potency result is “inactive”.

As to `O=c1[nH]c2ccccc2n1CCCN1CCC(n2c(=O)[nH]c3cc(Cl)ccc32)CC1`, the Potency was 6.31 µM (active).

In another test the test system is P93_24. The test is described as above. To be noted: P. falciparum in erythrocytes, SYBR Green DNA, 72 h; series mostly up to 28.7 µM; activity, negative = inhibition: at the top concentration. The procedure, abridged: as §1
For the compound `C=C(C)[C@H]1Cc2c(ccc3c2O[C@@H]2COc4cc(OC)c(OC)cc4[C@@H]2C3=O)O1`, the “activity, negative = inhibition” value is -21.8%.

Consider `CC1OC(C)OC(C)O1` (configuration not stated), for which the Potency entry is “inactive”.

Consider `O=c1[nH]c2ccccc2n1CCCN1CCC(n2c(=O)[nH]c3cc(Cl)ccc32)CC1`, for which the Potency is 5.01 µM (active).

The test system of a further test is P94_40. The description is as above. To be noted: P. falciparum in erythrocytes, SYBR Green DNA, 72 h; series mostly up to 28.7 µM; activity, negative = inhibition: at the top concentration. The procedure, abridged: as §1
Turning to `O=c1[nH]c2ccccc2n1C1CCN(CCCC(c2ccc(F)cc2)c2ccc(F)cc2)CC1`, the “activity, negative = inhibition” value is -4.39%.

For `CC1OC(C)OC(C)O1` (configuration not stated), the Potency entry was “inactive”.

For the compound `O=c1[nH]c2ccccc2n1CCCN1CCC(n2c(=O)[nH]c3cc(Cl)ccc32)CC1`, the Potency was 11.2 µM (active).

The test system of a further test is PAD. The description is as above. The note with it: P. falciparum in erythrocytes, SYBR Green DNA, 72 h; series mostly up to 28.7 µM; activity, negative = inhibition: at the top concentration. The procedure, abridged:
as §1
`C=C(C)[C@H]1Cc2c(ccc3c2O[C@@H]2COc4cc(OC)c(OC)cc4[C@@H]2C3=O)O1`: the “activity, negative = inhibition” value was -16%.

As for `O=c1[nH]c2ccccc2n1C1CCN(CCCC(c2ccc(F)cc2)c2ccc(F)cc2)CC1`, the “activity, negative = inhibition” value is -16.8%.

Regarding `CC1OC(C)OC(C)O1` (configuration not stated), the Potency entry is “inactive”.

`O=c1[nH]c2ccccc2n1CCCN1CCC(n2c(=O)[nH]c3cc(Cl)ccc32)CC1`: the Potency was 4.47 µM (active).

The subject of a further test is PC15. Described as above. The note with it: P. falciparum in erythrocytes, SYBR Green DNA, 72 h; series mostly up to 28.7 µM; activity, negative = inhibition: at the top concentration. The gist of the method:
as §1
`C=C(C)[C@H]1Cc2c(ccc3c2O[C@@H]2COc4cc(OC)c(OC)cc4[C@@H]2C3=O)O1`: the “activity, negative = inhibition” value is -11.9%.

In the case of `O=c1[nH]c2ccccc2n1C1CCN(CCCC(c2ccc(F)cc2)c2ccc(F)cc2)CC1`, the “activity, negative = inhibition” value was -11.8%.

Turning to `CC1OC(C)OC(C)O1` (configuration not stated), the Potency entry was “inactive”.

For `O=c1[nH]c2ccccc2n1CCCN1CCC(n2c(=O)[nH]c3cc(Cl)ccc32)CC1`, the Potency is 7.94 µM (active).

For a further test, the system named is PC26. Described as above. The note with it: P. falciparum in erythrocytes, SYBR Green DNA, 72 h; series mostly up to 28.7 µM; activity, negative = inhibition: at the top concentration. The procedure, abridged:
as §1
For `C=C(C)[C@H]1Cc2c(ccc3c2O[C@@H]2COc4cc(OC)c(OC)cc4[C@@H]2C3=O)O1`, the “activity, negative = inhibition” value is -21%.

On to `CC1OC(C)OC(C)O1` (configuration not stated), for which the Potency entry was “inactive”.

For the compound `O=c1[nH]c2ccccc2n1CCCN1CCC(n2c(=O)[nH]c3cc(Cl)ccc32)CC1`, the Potency was 6.75 µM (active).

A further test relates to PC49. Described as above. The note with it: P. falciparum in erythrocytes, SYBR Green DNA, 72 h; series mostly up to 28.7 µM; activity, negative = inhibition: at the top concentration. The procedure, abridged: as §1
In the case of `C=C(C)[C@H]1Cc2c(ccc3c2O[C@@H]2COc4cc(OC)c(OC)cc4[C@@H]2C3=O)O1`, the “activity, negative = inhibition” value was 11.5%.

For the compound `O=c1[nH]c2ccccc2n1C1CCN(CCCC(c2ccc(F)cc2)c2ccc(F)cc2)CC1`, the “activity, negative = inhibition” value is 5.33%.

As for `CC1OC(C)OC(C)O1` (configuration not stated), the Potency result was “inactive”.

For the compound `O=c1[nH]c2ccccc2n1CCCN1CCC(n2c(=O)[nH]c3cc(Cl)ccc32)CC1`, the “activity, negative = inhibition” value is -26.2%.

The subject of the next test is SC27B. The test is described as above. To be noted: P. falciparum in erythrocytes, SYBR Green DNA, 72 h; series mostly up to 28.7 µM; activity, negative = inhibition: at the top concentration. The procedure, abridged: as §1
As for `C=C(C)[C@H]1Cc2c(ccc3c2O[C@@H]2COc4cc(OC)c(OC)cc4[C@@H]2C3=O)O1`, the “activity, negative = inhibition” value was -6.72%.

Turning to `O=c1[nH]c2ccccc2n1C1CCN(CCCC(c2ccc(F)cc2)c2ccc(F)cc2)CC1`, the “activity, negative = inhibition” value is -8.47%.

In the case of `CC1OC(C)OC(C)O1` (configuration not stated), the Potency entry is “inactive”.

For a further test, the system named is TAB109. The test is described as above. To be noted: P. falciparum in erythrocytes, SYBR Green DNA, 72 h; series mostly up to 28.7 µM; activity, negative = inhibition: at the top concentration. The procedure, abridged:
as §1
For `C=C(C)[C@H]1Cc2c(ccc3c2O[C@@H]2COc4cc(OC)c(OC)cc4[C@@H]2C3=O)O1`, the “activity, negative = inhibition” value was -7.66%.

With `O=c1[nH]c2ccccc2n1C1CCN(CCCC(c2ccc(F)cc2)c2ccc(F)cc2)CC1`, the “activity, negative = inhibition” value was 0.625%.

Take `CC1OC(C)OC(C)O1` (configuration not stated): the Potency result was “inactive”.

For the compound `O=c1[nH]c2ccccc2n1CCCN1CCC(n2c(=O)[nH]c3cc(Cl)ccc32)CC1`, the Potency was 5.01 µM (active).

The test system of another test is TAB113. The test is described as above. The note with it: P. falciparum in erythrocytes, SYBR Green DNA, 72 h; series mostly up to 28.7 µM; activity, negative = inhibition: at the top concentration. The procedure, abridged:
as §1
On to `C=C(C)[C@H]1Cc2c(ccc3c2O[C@@H]2COc4cc(OC)c(OC)cc4[C@@H]2C3=O)O1`, for which the “activity, negative = inhibition” value is -17.6%.

For `O=c1[nH]c2ccccc2n1C1CCN(CCCC(c2ccc(F)cc2)c2ccc(F)cc2)CC1`, the “activity, negative = inhibition” value was -6.8%.

As to `CC1OC(C)OC(C)O1` (configuration not stated), the Potency entry was “inactive”.

The next test has as its system TAB165. The description is as above. The note with it: P. falciparum in erythrocytes, SYBR Green DNA, 72 h; series mostly up to 28.7 µM; activity, negative = inhibition: at the top concentration. The gist of the method:
as §1
As for `C=C(C)[C@H]1Cc2c(ccc3c2O[C@@H]2COc4cc(OC)c(OC)cc4[C@@H]2C3=O)O1`, the “activity, negative = inhibition” value is -10.9%.
